Only some compounds are listed: those with a hit (about 19% of all), similar ones and a draw of the others.
TDP1 cell CPT – growth inhibition of DT40 Tdp1-/-;hTDP1 cells with camptothecin (screen for TDP1 inhibitors); 12% of 420,000 active; Potency, µM (doses to about 46.2 µM), actives largely listed as inhibitors; chicken DT40 Tdp1-/-;hTDP1 cells + 20 nM CPT, ATP luminescence, 48 h; AID 686979; further: nearly all actives have a fitted effect of over 55% in size
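Chicken DT40 Tdp1-/- cells complemented with human TDP1, 400 cells/well, exposed to compounds plus 20 nM camptothecin for at least 48 h at 37 C; viability read as ATP content by CellTiter-Glo luminescence.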
KB-V1 cytotox – kills drug-selected multidrug resistant KB-V1 cells; KB-V1 MDR cells viability, CellTiter-Glo, 72 h; Potency, µM (titrated, usually from 46.1 µM), most hits filed as cytotoxic; 3.4% of 400,000 active; AID 1347076; further: nearly all actives have a fitted effect of over 60% in size
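qHTS viability screen in drug-selected KB-V1 MDR cells: 72 h compound treatment at 37 degrees C, ATP luminescence end point.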
HT1080 IDH1KD tx – toxicity to HT-1080 IDH1 knockdown cells (counter line). Potency, µM (series often up to 46.1 µM), most hits filed as cytotoxic. HT-1080 IDH1 knockdown viability, ATP luminescence, 48 h. 2% of 360,000 active
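IDH1KD HT-1080 cells, 750/well, RPMI + 5% FBS; compound pinned after 2 h settling; 48 h, 37 °C; CellTiter-Glo luminescence; % activity normalised to DMSO and no-cell wells; curves fitted, classed by r2 and efficacy.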
HT1080-NT tox – kills 2HG-producing HT-1080-NT fibrosarcoma cells; HT-1080-NT fibrosarcoma viability, CellTiter-Glo ATP luminescence, 48 h; Potency, µM (doses to about 46.1 µM), usual class: cytotoxic; AID 686970; 1.6% of 360,000 active;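 further: NT is the 2HG producing partner of a matched IDH1 knockdown line; nearly all actives have a fitted effect of over 55% in size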
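Read-out is CellTiter-Glo luminescence after 10 minutes at room temperature, following 48 hours' compound treatment of HT-1080-NT cells (750 cells/well, RPMI, 5% FBS, 37 degrees C).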
TDP1 cell noCPT – qHTS for Inhibitors of human tyrosyl-DNA phosphodiesterase 1 (TDP1): qHTS in cells in absence of CPT | DT40 Tdp1-/- hTDP1 cells, no CPT, ATP luminescence, 48 h | Potency, µM (top dose mostly 46.2 µM), hits mostly inhibitors | 15% of 420,000 active; further: nearly all actives have a fitted effect of over 55% in size
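Growth kinetics read by CellTiter-Glo luminescence after ≥48 hr at 37 °C. Cells: DT40 Tdp1-/- stably carrying human TDP1, 400 per well, compound exposure in the absence of CPT (DMSO vehicle).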
KB-3-1 cytotox – KB-3-1 parental cell cytotoxicity | Potency, µM (highest dose often 46.1 µM), hits mostly cytotoxic | 1.4% of 400,000 active | KB-3-1 viability, CellTiter-Glo ATP luminescence, 72 h; further: nearly all actives have a fitted effect of over 60% in size
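Here the drug-naive KB-3-1 line serves as comparator for MDR sub-line selectivity; cells received compound titrations, 72 h at 37 °C, then CellTiter-Glo readout.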
Of the large screens only hits and unclear results are named; the others gave an inactive call. The call rests on the fitted dose curve; in most records, active means well fitted curve in the direction sought with a large enough effect; inconclusive means small, poorly fitted or top-dose-only effect, or another doubt; inactive means no such curve, though single readings can be large; an effect the other way counts as inactive or inconclusive.

CCC(=O)N1c2ccccc2C(N(C(=O)CC)c2ccccc2)CC1C (centres undefined)	TDP1 cell CPT inconclusive, KB-V1 cytotox inconclusive, TDP1 cell noCPT 9.2µM
CC(O)(c1ccccc1)c1nc(-c2cccc(C#N)c2)cs1 (centres undefined)	TDP1 cell CPT inconclusive, TDP1 cell noCPT inconclusive
Cc1cnc(CNC(=O)c2csc([C@@H]3O[C@H](CO)[C@H](O)[C@H](O)[C@H]3O)n2)cn1	none
COc1ncc2nc(-c3ccc(F)cc3)c(=O)n(Cc3ccc(F)cc3)c2n1	none (no result: KB-V1 cytotox, HT1080 IDH1KD tx, HT1080-NT tox, KB-3-1 cytotox)
C[C@H](CO)N1C[C@H](C)[C@@H](CN(C)S(=O)(=O)c2ccc(F)cc2)Oc2ccc(NS(=O)(=O)c3ccccc3)cc2C1=O	KB-V1 cytotox inconclusive
C=C(C)COc1ccc(-c2nc(N)ncc2-c2ccc(Br)cc2)c(O)c1	TDP1 cell CPT inconclusive, KB-V1 cytotox inconclusive, HT1080-NT tox inconclusive, TDP1 cell noCPT inconclusive, KB-3-1 cytotox 21µM
CCOc1ccc(CN2CCN(C(=O)c3cccc4ccccc34)CC2)cc1	TDP1 cell CPT inconclusive, HT1080 IDH1KD tx inconclusive, HT1080-NT tox inconclusive, TDP1 cell noCPT inconclusive
CCCNC(=O)C/C(C)=N/NC(=O)COc1ccc(C)cc1Br	KB-V1 cytotox inconclusive
O=C(CSc1ccc2nnc(-c3cccnc3)n2n1)Nc1ccccc1F	none
Cn1nc(C(C)(C)C)cc1NC(=O)C1(C)CCN1C(=O)c1ccccc1CCc1ccccc1 (centres undefined)	TDP1 cell CPT 18.4µM, HT1080 IDH1KD tx inconclusive, HT1080-NT tox inconclusive, TDP1 cell noCPT inconclusive
Cc1cccnc1C(NC(=O)C1CCN(CCOc2ccc(Cl)cc2Cl)CC1)c1ccc(Cl)cc1 (centres undefined)	TDP1 cell CPT 11.6µM, KB-V1 cytotox inconclusive, TDP1 cell noCPT 7.31µM, KB-3-1 cytotox inconclusive
Cc1ccc2[nH]c3c(NCCCN4CCCC4=O)ncnc3c2c1	TDP1 cell CPT inconclusive, HT1080 IDH1KD tx inconclusive, TDP1 cell noCPT inconclusive
COc1ccc(CNC(=O)c2nn(-c3ccccc3C)nc2CO)cc1	TDP1 cell noCPT inconclusive (no result: KB-V1 cytotox, HT1080 IDH1KD tx, HT1080-NT tox, KB-3-1 cytotox)
Cc1nc2ccc(S(=O)(=O)NCC(=O)Nc3ccc(F)cc3F)cc2s1	none (no result: KB-V1 cytotox, HT1080 IDH1KD tx, HT1080-NT tox, KB-3-1 cytotox)
COc1cc(/C=C(\C#N)c2nc3ccccc3[nH]2)ccc1OCc1ccccc1F	TDP1 cell CPT inconclusive (no result: HT1080 IDH1KD tx, HT1080-NT tox)
CCOc1ccc(CNC(=O)C2CCCN(S(=O)(=O)c3ccc4c(c3)CCCC(=O)N4)C2)cc1 (centres undefined)	KB-3-1 cytotox inconclusive (no result: TDP1 cell CPT, HT1080 IDH1KD tx, HT1080-NT tox, TDP1 cell noCPT)
O=C(COC(=O)c1cc[n+]([O-])cc1)Nc1ccc([N+](=O)[O-])cc1C(F)(F)F	none
Cc1c(Br)c([N+](=O)[O-])nn1CC(=O)NC1CCCCCC1	KB-V1 cytotox inconclusive, KB-3-1 cytotox inconclusive
O=C(CN1CC[n+]2c(-c3cccs3)csc21)c1ccc(-c2ccccc2)cc1	TDP1 cell CPT 9.2µM, KB-V1 cytotox inconclusive, HT1080 IDH1KD tx inconclusive, HT1080-NT tox inconclusive, TDP1 cell noCPT 8.2µM, KB-3-1 cytotox inconclusive
COc1ccc(-c2nnc(SCc3c(C)noc3C)n2N)cc1OC	KB-V1 cytotox 7.3µM
COc1ccc(N2CCN(C(=O)[C@@H]3CCCN3C3=NS(=O)(=O)c4ccccc43)CC2)cc1	none
Cc1sc2ncnc(N3CCN(Cc4ccccc4)CC3)c2c1-c1ccc(F)cc1	TDP1 cell CPT inconclusive, KB-V1 cytotox 14.6µM, TDP1 cell noCPT inconclusive, KB-3-1 cytotox inconclusive
O=C(c1ccccc1)C1CN(Cc2ccccc2)CCC1(O)c1ccccc1 (centres undefined)	TDP1 cell CPT 7.31µM, TDP1 cell noCPT 11.6µM
Cc1ccccc1OCC(O)CN (centres undefined)	none
COc1cc(NC(=O)Cn2c(C)cc(C)c(C#N)c2=O)cc(OC)c1	none (no result: HT1080 IDH1KD tx, HT1080-NT tox)
CC1(C)Cc2nc3sc4c(N(CCO)CCO)ncnc4c3cc2CO1	TDP1 cell noCPT inconclusive, KB-3-1 cytotox inconclusive
CN(C)c1ccc(/C=C/c2cc(/C=C/c3ccc(N(C)C)cc3)c3ccccc3n2)cc1	TDP1 cell CPT inconclusive, TDP1 cell noCPT 11µM (no result: HT1080 IDH1KD tx, HT1080-NT tox)
CCCN1C(=O)c2[nH]nc(-c3cccc(OC)c3)c2C1c1ccccn1 (centres undefined)	TDP1 cell CPT inconclusive, TDP1 cell noCPT 21µM (no result: KB-V1 cytotox, HT1080 IDH1KD tx, HT1080-NT tox, KB-3-1 cytotox)
COc1cccc(NC(=O)c2sc3nc(N4CCOCC4)c4c(c3c2N)CCCC4)c1	TDP1 cell CPT 25.9µM, TDP1 cell noCPT 23.1µM
C/C(=N\NC(=S)NC(C)C)c1cccc([N+](=O)[O-])c1	TDP1 cell CPT 0.92µM, KB-V1 cytotox inconclusive, TDP1 cell noCPT 0.92µM
CN(Cc1ccccc1)C(=O)c1ccc(NC(=O)Cc2ccc(NC(=O)C3CCCN(C(=O)CCc4ccccc4)C3)cc2)cc1 (centres undefined)	TDP1 cell CPT 10.3µM, TDP1 cell noCPT 14.6µM, KB-3-1 cytotox inconclusive
COc1ccc(C(=O)C2CCCN(S(=O)(=O)C(C)C)C2)c(C)c1 (centres undefined)	TDP1 cell noCPT inconclusive
CCCCCC/C=C/c1ccc([C@H]2[C@H]3C=CC[C@@H](C)[C@@H]3C(=O)N2Cc2ccccc2)c(F)c1	TDP1 cell CPT inconclusive, TDP1 cell noCPT 16.4µM
N#C/C(=C\c1cccnc1)C(=O)Nc1ccc(S(N)(=O)=O)cc1	none
O=C(N/N=C/C(Br)=C/c1ccccc1)C(O)c1ccccc1 (centres undefined)	TDP1 cell CPT 5.8µM, KB-V1 cytotox inconclusive, HT1080-NT tox inconclusive, TDP1 cell noCPT 8.2µM, KB-3-1 cytotox inconclusive
CCCCCC(=O)Nc1ccc(C(=O)CN2C(=O)NC3(CCCCCC3)C2=O)cc1	TDP1 cell CPT 5.8µM, TDP1 cell noCPT 3.7µM, KB-3-1 cytotox inconclusive
COC1=C[C@@H](C)C2CC3OC(=O)C[C@H]4C(C)=C(OC)C(=O)C([C@@]2(C)C1=O)[C@@]34C (some centres undefined)	none (no result: KB-V1 cytotox, HT1080 IDH1KD tx, HT1080-NT tox, KB-3-1 cytotox)
COc1ccc(N2CCN(C(=O)Nc3ccccc3C)CC2)cc1	none
CC(C)Cn1cc(NC(=O)NCc2ccccc2)c2ccccc2c1=O	TDP1 cell CPT inconclusive, TDP1 cell noCPT inconclusive (no result: HT1080 IDH1KD tx, HT1080-NT tox)
CC1=CC(C)(C)N2C(=O)C3(N=C(N)NC(Nc4ccccc4)=N3)c3cc(C)cc1c32 (centres undefined)	TDP1 cell CPT inconclusive, KB-V1 cytotox inconclusive, HT1080 IDH1KD tx inconclusive, HT1080-NT tox inconclusive, TDP1 cell noCPT 18.4µM, KB-3-1 cytotox inconclusive
C=C(C)COc1ccc(-c2ncncc2-c2ccc(Br)cc2)c(O)c1	HT1080-NT tox inconclusive
COc1ccc(C(C)(O)c2nc(-c3ccc(OC)c(OC)c3)cs2)cc1 (centres undefined)	TDP1 cell CPT 23.1µM, TDP1 cell noCPT inconclusive
CCOc1cccc(CNCCCSc2nnnn2C)c1	none (no result: HT1080 IDH1KD tx, HT1080-NT tox)
C=CCn1c(SCC(C)=O)nc2scc(-c3ccco3)c2c1=O	TDP1 cell CPT inconclusive, TDP1 cell noCPT 13µM
